Laboratory results published in PubChem BioAssay (Tox21).
Several values for one entry are separate records, joined by “and”; a condition that tells them apart may be missing. Identical values can stand only once. Records with an inconclusive call do not appear. Some structures have more than one record in an assay (separate samples or runs), and their calls can disagree. Activity calls are given as the source filed them. Unless noted, calls follow the shape of the dose curve; as a rule, active = well fitted curve in the direction sought with a large enough effect in the repeat runs; inconclusive = weak or mixed curves; inactive = no such curve, though single readings can be large; an effect the other way counts as inactive or inconclusive.

molecular target: Nuclear receptor subfamily 1 group I member 3 (Homo sapiens) (UniProt Q14994); test: qHTS assay to identify small molecule antagonists of the constitutive androstane receptor (CAR) signaling pathway (AID 1224838); conditions: HepG2-CYP2B6-hCAR luciferase, CITCO-stimulated, 24 h; series mostly up to 92.4 µM; activity, negative = inhibition: at the top concentration;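 also: HepG2 cells stably expressing hCAR with CYP2B6 luciferase reporter stimulated by CITCO; nearly all actives have a fitted effect of over 40% in size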
In short: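 Quantitative HTS in double-stable HepG2-CYP2B6-hCAR cells. After 4 h plating, cells get compound (15 concentrations) and CITCO at 50 nM final, incubate 24 h at 37 C, then ONE-Glo luminescence is read.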
% is scaled to controls: 0 for no effect and ±100 for the full control effect.

Chain of Nuclear receptor subfamily 1 group I member 3 (Homo sapiens) (Q14994 whole entry, looked up): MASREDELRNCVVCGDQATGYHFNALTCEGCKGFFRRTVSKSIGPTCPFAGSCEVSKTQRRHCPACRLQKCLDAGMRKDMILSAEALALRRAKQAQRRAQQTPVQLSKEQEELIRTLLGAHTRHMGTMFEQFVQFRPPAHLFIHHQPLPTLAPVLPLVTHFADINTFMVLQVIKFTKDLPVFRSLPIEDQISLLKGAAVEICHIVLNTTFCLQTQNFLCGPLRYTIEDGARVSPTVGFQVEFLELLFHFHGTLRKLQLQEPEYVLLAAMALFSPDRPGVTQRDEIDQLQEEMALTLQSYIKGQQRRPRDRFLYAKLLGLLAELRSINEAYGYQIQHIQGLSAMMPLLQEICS

Question: For `C1OCOCO1`, which “activity, negative = inhibition” value is on record?
Answer: -2.6% (inactive)

Question: Which Potency does the source give for `O=C1CCCCCCCCCCCN1` here?
Answer: inactive

Question: For `NC(=O)c1cn(Cc2c(F)cccc2F)nn1`, which “activity, negative = inhibition” value is on record?
Answer: -20.1% [at 42.5 µM] (inactive)

Question: For `OC[C@]1(O)OC[C@@H](O)[C@H](O)[C@@H]1O`, which Potency is on record?
Answer: inactive

Question: For `CCCCC/C=C\CCC=O`, which “activity, negative = inhibition” value is on record?
Answer: 5.92% (inactive)

Question: With `CC(C)(O)C#CC(C)(C)O` as the compound, how does the “activity, negative = inhibition” value read?
Answer: -5.66% (inactive)

Question: With `CC[N+](C)(C)c1cccc(O)c1` as the compound, how does the “activity, negative = inhibition” value read?
Answer: -12.2% [at 42.5 µM] (inactive)

Question: For `CCN1CCC[C@H]1CNC(=O)c1c(O)c(Cl)cc(Cl)c1OC`, which “activity, negative = inhibition” value is on record?
Answer: -20.5% [at 42.5 µM] (inactive)

Question: With `CCN(Cc1ccncc1)C(=O)C(CO)c1ccccc1` (stereo unspecified) as the compound, how does the “activity, negative = inhibition” value read?
Answer: -3.37% [at 42.5 µM] (inactive)

Question: Which “activity, negative = inhibition” value does the source give for `Cc1[nH]c(=O)c(C#N)cc1-c1ccc2nccn2c1` here?
Answer: -0.991% [at 42.5 µM] (inactive)

Question: For `Nc1cc(=O)[nH]c(N)n1`, which “activity, negative = inhibition” value is on record?
Answer: -11.4% [at 42.5 µM] (inactive)

Question: Which “activity, negative = inhibition” value does the source give for `NCCc1cnc[nH]1` here?
Answer: -4.12% [at 42.5 µM] (inactive)

Question: For `Brc1c(NC2=NCCN2)ccc2nccnc12`, which “activity, negative = inhibition” value is on record?
Answer: -1.68% [at 42.5 µM] (inactive)

Question: For `CC(C)(C)c1ccc(O)c(O)c1`, which Potency is on record?
Answer: inactive

Question: Which activity, negative = inhibition does the source give for `Nc1ccc(S(=O)(=O)Nc2ccnn2-c2ccccc2)cc1` here?
Answer: 0.346% [at 19 µM] (inactive)

Question: For `CC(C)(c1ccc(O)cc1)c1ccc(O)cc1`, which Potency is on record?
Answer: inactive

Question: For `O=c1n(CCO)c(=O)n(CCO)c(=O)n1CCO`, which Potency is on record?
Answer: inactive

Question: With `CCn1nc(C(=O)O)c(=O)c2cc3c(cc21)OCO3` as the compound, how does the “activity, negative = inhibition” value read?
Answer: -2.59% [at 42.5 µM] (inactive)

Question: Which Potency does the source give for `CCCCOCCOCCOCc1cc2c(cc1CCC)OCO2` here?
Answer: inactive

Question: Which “activity, negative = inhibition” value does the source give for `CN1CCC(=C2c3ccccc3CC(=O)c3sccc32)CC1` here?
Answer: 6.71% [at 42.5 µM] (inactive)

Question: Which “activity, negative = inhibition” value does the source give for `CCN(CC)CCOCCOC(=O)C1(c2ccccc2)CCCC1` here?
Answer: 10.6% [at 42.5 µM] (inactive)

Question: For `COc1ccc(CCN(C)CCCC(C#N)(c2cc(OC)c(OC)c(OC)c2)C(C)C)cc1OC` (stereo unspecified), which “activity, negative = inhibition” value is on record?
Answer: 15.1% [at 42.5 µM] (inactive)

molecular target: Nuclear receptor subfamily 1 group I member 3 (Homo sapiens) (UniProt Q14994); test: qHTS assay to identify small molecule agonists of the constitutive androstane receptor (CAR) signaling pathway (AID 1224839); conditions: HepG2 hCAR CYP2B6-luciferase, agonist mode, 24 h; series mostly up to 92.4 µM; activation: at the top concentration; also: nearly all actives have a fitted effect of over 15% in size; also: potency is read from the fitted curve at half-maximal effect;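 as to activation: HepG2 cells stably carrying human CAR and a CYP2B6 luciferase reporter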
In short: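 In this screen, CAR-driven CYP2B6 promoter activity is measured by luminescence in HepG2-CYP2B6-hCAR cells after 24 h with test compounds and 0.75 uM PK11195 (final concentration).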

Question: For `C1OCOCO1`, which “activation” value is on record?
Answer: -0.866% (inactive)

Question: Which “activation” value does the source give for `NC(=O)c1cn(Cc2c(F)cccc2F)nn1` here?
Answer: 0.0167% [at 42.5 µM] (inactive)

Question: With `O=c1cc(-c2ccccc2)oc2ccccc12` as the compound, how does the Potency read?
Answer: 27.3 µM (active) and 21.6 µM (active)

Question: With `OC[C@]1(O)OC[C@@H](O)[C@H](O)[C@@H]1O` as the compound, how does the Potency read?
Answer: inactive

Question: With `CCCCC/C=C\CCC=O` as the compound, how does the “activation” value read?
Answer: 0.474% (inactive)

Question: With `CC(C)(O)C#CC(C)(C)O` as the compound, how does the “activation” value read?
Answer: -1.31% (inactive)

Question: Which “activation” value does the source give for `CC[N+](C)(C)c1cccc(O)c1` here?
Answer: 0.0502% [at 42.5 µM] (inactive)

Question: With `CN(C)CCCN1c2ccccc2CCc2ccc(Cl)cc21` as the compound, how does the Potency read?
Answer: inactive

Question: Which “activation” value does the source give for `CCN1CCC[C@H]1CNC(=O)c1c(O)c(Cl)cc(Cl)c1OC` here?
Answer: -0.127% [at 42.5 µM] (inactive)

Question: Which “activation” value does the source give for `CCN(Cc1ccncc1)C(=O)C(CO)c1ccccc1` (stereo unspecified) here?
Answer: -0.613% [at 42.5 µM] (inactive)

Question: For `Cc1[nH]c(=O)c(C#N)cc1-c1ccc2nccn2c1`, which “activation” value is on record?
Answer: -2.82% [at 42.5 µM] (inactive)

Question: Which “activation” value does the source give for `Nc1cc(=O)[nH]c(N)n1` here?
Answer: -0.802% [at 42.5 µM] (inactive)

Question: With `Brc1c(NC2=NCCN2)ccc2nccnc12` as the compound, how does the “activation” value read?
Answer: -4.35% [at 42.5 µM] (inactive)

Question: With `CC(C)(C)c1ccc(O)c(O)c1` as the compound, how does the Potency read?
Answer: 63.2 µM (active) and 24.3 µM (active)

Question: With `Nc1ccc(S(=O)(=O)Nc2ccnn2-c2ccccc2)cc1` as the compound, how does the activation read?
Answer: -2.19% [at 19 µM] (inactive)

Question: With `CC(C)(c1ccc(O)cc1)c1ccc(O)cc1` as the compound, how does the Potency read?
Answer: 30.3 µM (active) and 11.1 µM (active)

Question: For `O=c1n(CCO)c(=O)n(CCO)c(=O)n1CCO`, which Potency is on record?
Answer: inactive

Question: With `CCCCOCCOCCOCc1cc2c(cc1CCC)OCO2` as the compound, how does the Potency read?
Answer: 7.79 µM (active) and 11.9 µM (active)

Question: With `CN1CCC(=C2c3ccccc3CC(=O)c3sccc32)CC1` as the compound, how does the “activation” value read?
Answer: -1.04% [at 42.5 µM] (inactive)

Question: For `CCN(CC)CCOCCOC(=O)C1(c2ccccc2)CCCC1`, which “activation” value is on record?
Answer: 0.998% [at 42.5 µM] (inactive)

Question: Which “activation” value does the source give for `COc1ccc(CCN(C)CCCC(C#N)(c2cc(OC)c(OC)c(OC)c2)C(C)C)cc1OC` (stereo unspecified) here?
Answer: -2.51% [at 42.5 µM] (inactive)

tested on: not listed separately; test: qHTS assay to identify small molecule antagonists of the estrogen related receptor signaling pathway with the pleiotropic PPARgamma coactivator (PGC) from Tox21 10K library - cell viability counter screen (AID 1224840; active = well fitted cell-killing curve with a large enough effect in the repeat runs, not every such curve was filed as active; also: nearly all actives have a fitted effect of over 40% in size; also: potency is read from the fitted curve at half-maximal effect); conditions: PGC/ERR reporter cells viability, CellTiter-Fluor, 17.5 h; series mostly up to 92.4 µM; viability change, negative = cytotoxic: at the top concentration
In short: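 Compounds in DMSO, alongside positive and negative controls, were pinned onto PGC/ERR cells (2,000 per well). Exposure lasted 17.5 hours at 37 C, followed by a 30-minute CellTiter-Fluor incubation and fluorescence reading.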

Question: With `O=C1CCCCCCCCCCCN1` as the compound, how does the Potency read?
Answer: inactive

Question: For `CCOC(=O)CC(C)=O`, which “viability change, negative = cytotoxic” value is on record?
Answer: 1.74% (inactive)

Question: With `NC(=O)c1cn(Cc2c(F)cccc2F)nn1` as the compound, how does the “viability change, negative = cytotoxic” value read?
Answer: 18.8% [at 42.5 µM] (inactive)

Question: With `O=c1cc(-c2ccccc2)oc2ccccc12` as the compound, how does the Potency read?
Answer: inactive

Question: Which “viability change, negative = cytotoxic” value does the source give for `C=C1CC[C@H]2C[C@@H]1C2(C)C` here?
Answer: 8.14% (inactive)

Question: Which “viability change, negative = cytotoxic” value does the source give for `CC(=O)OCC(=O)[C@@]1(O)CC[C@H]2[C@@H]3CCC4=CC(=O)CC[C@]4(C)[C@H]3C(=O)C[C@@]21C` here?
Answer: 15.7% [at 42.5 µM] (inactive)

Question: With `COC(=O)[C@@H](N)Cc1ccc(O)c(O)c1` as the compound, how does the “viability change, negative = cytotoxic” value read?
Answer: -4.9% [at 42.5 µM] (inactive)

Question: Which “viability change, negative = cytotoxic” value does the source give for `CC[N+](C)(C)c1cccc(O)c1` here?
Answer: 18% [at 42.5 µM] (inactive)

Question: With `CN(C)CCCN1c2ccccc2CCc2ccc(Cl)cc21` as the compound, how does the Potency read?
Answer: 54.5 µM (active) and inactive

Question: For `CCN(Cc1ccncc1)C(=O)C(CO)c1ccccc1` (stereo unspecified), which “viability change, negative = cytotoxic” value is on record?
Answer: 7.35% [at 42.5 µM] (inactive)

Question: Which “viability change, negative = cytotoxic” value does the source give for `COC(=O)C1=C(C)NC(C)=C(C(=O)OC)C1c1ccccc1[N+](=O)[O-]` here?
Answer: -4.69% [at 42.5 µM] (inactive)

Question: Which viability change, negative = cytotoxic does the source give for `O=C(O)CN(CCOCCOCCN(CC(=O)O)CC(=O)O)CC(=O)O` here?
Answer: -9.4% [at 0.349 µM] (inactive)

Question: With `NCCc1cnc[nH]1` as the compound, how does the “viability change, negative = cytotoxic” value read?
Answer: 16.6% [at 42.5 µM] (inactive)

Question: Which “viability change, negative = cytotoxic” value does the source give for `CCn1nc(C(=O)O)c(=O)c2cc3c(cc21)OCO3` here?
Answer: 15.4% [at 42.5 µM] (inactive)

Question: For `CCCCOCCOCCOCc1cc2c(cc1CCC)OCO2`, which Potency is on record?
Answer: inactive

Question: For `CC(=O)OCC(CCn1cnc2cnc(N)nc21)COC(C)=O`, which “viability change, negative = cytotoxic” value is on record?
Answer: 12.5% [at 42.5 µM] (inactive)

Question: With `CCO/C([O-])=N/c1c[n+](N2CCOCC2)no1` as the compound, how does the “viability change, negative = cytotoxic” value read?
Answer: 1.05% [at 42.5 µM] (inactive)

Question: For `COc1ccc(CCN(C)CCCC(C#N)(c2cc(OC)c(OC)c(OC)c2)C(C)C)cc1OC` (stereo unspecified), which “viability change, negative = cytotoxic” value is on record?
Answer: -22.2% [at 42.5 µM] (inactive)

tested on: not listed separately; test: qHTS assay to identify small molecule antagonists of the estrogen related receptor signaling pathway with the pleiotropic PPARgamma coactivator (PGC) from Tox21 10K library (AID 1224841; call rule not given here; also: actives are mostly falling curves and most rising ones were filed inactive; nearly all actives have a fitted effect of over 50% in size; also: potency is read from the fitted curve at half-maximal effect); conditions: PGC/ERR reporter cell line, ONE-Glo luciferase, 18 h; series mostly up to 92.4 µM; activity, negative = inhibition: at the top concentration
In short: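 Compound exposure ran 18 hours at 37 C in PGC/ERR cells (2,000/well) that had first rested 6 hours in a 37 C/5% CO2 incubator. Luciferase activity was then detected with One-Glo after a 30-minute room-temperature step.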

Question: For `C[C@](N)(Cc1ccc(O)cc1)C(=O)O`, which activity, negative = inhibition is on record?
Answer: -1.66% [at 8.39 µM] (inactive)

Question: For `C1OCOCO1`, which “activity, negative = inhibition” value is on record?
Answer: 15.4% (inactive)

Question: Which “activity, negative = inhibition” value does the source give for `CC(C)(O)C#CC(C)(C)O` here?
Answer: 0.833% (inactive)

Question: For `COC(=O)[C@@H](N)Cc1ccc(O)c(O)c1`, which “activity, negative = inhibition” value is on record?
Answer: -1.33% [at 42.5 µM] (inactive)

Question: With `COC(=O)C1=C(C)NC(C)=C(C(=O)OC)C1c1ccccc1[N+](=O)[O-]` as the compound, how does the “activity, negative = inhibition” value read?
Answer: -22.5% [at 42.5 µM] (inactive)

Question: Which activity, negative = inhibition does the source give for `O=C(O)CN(CCOCCOCCN(CC(=O)O)CC(=O)O)CC(=O)O` here?
Answer: 5.6% [at 0.349 µM] (inactive)

Question: Which “activity, negative = inhibition” value does the source give for `Brc1c(NC2=NCCN2)ccc2nccnc12` here?
Answer: -0.657% [at 42.5 µM] (inactive)

Question: For `CC(C)(c1ccc(O)cc1)c1ccc(O)cc1`, which Potency is on record?
Answer: 60.4 µM (active) and 60.4 µM [inhibitor] (active)

Question: With `CCn1nc(C(=O)O)c(=O)c2cc3c(cc21)OCO3` as the compound, how does the “activity, negative = inhibition” value read?
Answer: 1.62% [at 42.5 µM] (inactive)

Question: Which “activity, negative = inhibition” value does the source give for `CCO/C([O-])=N/c1c[n+](N2CCOCC2)no1` here?
Answer: 8.52% [at 42.5 µM] (inactive)
